# PubChem BioAssay (NCATS)
# Results filed as inconclusive are left out. Where a call stands in place of a potency, no number is given. Activity calls are given as the source filed them. Calls follow the shape of the dose curve; as a rule, active = well fitted curve in the direction sought with a large enough effect; inconclusive = small, poorly fitted or top-dose-only effect, or another doubt; inactive = no such curve, though single readings can be large; an effect the other way counts as inactive or inconclusive.
# Experiments:
# [1] = tested on: Zika virus NS2B-NS3 protease (unlinked complex); assay: Primary screen GU Rhodamine qHTS for Zika virus inhibitors: Unlinked NS2B-NS3 protease assay (AID 1347159); also: nearly all actives have a fitted effect of over 60% in size; also: potency is read from the fitted curve at half-maximal effect
# How it was run: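 Buffer 10 mM Tris-HCl pH 8.0, 0.01% Tween 20. Unlinked protease 25 nM; compound preincubation 15 min, RT, protected from light. Substrate Rhod110, 1.5 microM; ~15% conversion in 15 min.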
# [2] = tested on: Zika virus NS2B-NS3 protease (linked construct); assay: Primary screen NINDS Rhodamine qHTS for Zika virus inhibitors (AID 1347160); also: nearly all actives have a fitted effect of over 55% in size
# How it was run: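 Aprotinin served as in-plate control. Conditions: 25 nM linked NS2B-NS3, pH 8.0 Tris buffer, titrated compounds, 15 min preincubation and 15 min reaction with 1.5 microM Rhod110 substrate at room temperature.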
# [3] = qHTS to identify inhibitors of the type 1 interferon - major histocompatibility complex class I in skeletal muscle: primary screen against the NCATS Pharmaceutical Collection (AID 1347407);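 also: luminescence of HiBiT knocked into endogenous HLA-B as interferon-induced MHC class I level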
# How it was run: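 Immortalized human myoblasts (C25cl48) with HiBiT knocked into endogenous HLA-B*08:01 were stimulated with 4.0 ng/ml IFN-beta and treated with compounds ([…] top 46 uM) for 24 hrs at 37 C. HiBiT lytic luminescence read.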
# [4] = qHTS to identify inhibitors of the type 1 interferon - major histocompatibility complex class I in skeletal muscle: primary screen against the NCATS Mechanism Interrogation Plate v5.0 (MIPE) Libary (AID 1347411); also: nearly all actives have a fitted effect of over 65% in size; also: potency is read from the fitted curve at half-maximal effect
# How it was run: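 Seed engineered human myoblasts (HLA-B HiBit) in medium without dexamethasone containing 4 ng/ml IFN-beta; after 1 hr add compound titrations (top 46 uM final). Incubate 24 hrs at 37 C, lyse 10 min with HiBiT reagent, read luminescence.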
# [5] = target: Protein phosphatase 1D (Homo sapiens) (UniProt O15297); assay: RapidFire Mass Spectrometry qHTS Assay for Modulators of WT P53-Induced Phosphatase 1 (WIP1) (AID 1347424);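 also: amount of dephosphorylated VEPPL-S-QETFS peptide product formed by WIP1; series mostly up to about 63 µM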
# How it was run: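 Mass-spectrometric measurement of dephosphorylated peptide after a 5 min room-temperature reaction of 10 nM WIP1 with 2 uM phosphopeptide, following 1 h compound preincubation in 30 mM MgCl2 buffer.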
# [6] = tested on: Zika virus NS2B-NS3 protease; assay: Primary screen GU AMC qHTS for Zika virus inhibitors (AID 1347154); also: nearly all actives have a fitted effect of over 70% in size
# How it was run: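 Unlinked Zika NS2B hydrophilic domain/NS3 protease domain noncovalent complex (25 nM final) in 10 mM Tris-HCl pH 8.0, 0.01% Tween 20, with AMC peptide substrate. Fluorescence (ex 340, em 450 nm) change over 15 min, room temperature; percent inhibition fitted to 4-parameter Hill equation.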
# [7] = Confirmatory screen NINDS Rhodamine qHTS for Zika virus inhibitors (AID 1347161); also: potency is read from the fitted curve at half-maximal effect; nearly all actives have a fitted effect of over 60% in size
# How it was run: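 Enzyme (25 nM, linked NS2B-NS3) was preincubated 15 min with compound in 10 mM Tris-HCl pH 8.0, 0.01% Tween 20. Rhodamine110 substrate (1.5 microM) was then added and fluorescence read at start and after 15 min.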
# [8] = tested on: Zika virus NS2B-NS3 protease (linked construct); assay: 384 well plate NINDS Rhodamine confirmatory qHTS for Zika virus inhibitors (AID 1347164);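 also: fluorescence from protease cleavage of Ac-LKRR-rhodamine 110 substrate; potency is read from the fitted curve at half-maximal effect; nearly all actives have a fitted effect of over 65% in size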
# How it was run: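 Linked NS2B-NS3 protease (final 5, 30 or 60 nM) preincubated ~15 minutes with compounds, then 10 microM Ac-LKRR-Rhodamine 110 added. Fluorescence (485/538 nm) read after 25 minutes at room temperature, normalized to no-enzyme and no-inhibitor controls.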
# Protein phosphatase 1D (Homo sapiens), sequence (O15297 whole entry, looked up): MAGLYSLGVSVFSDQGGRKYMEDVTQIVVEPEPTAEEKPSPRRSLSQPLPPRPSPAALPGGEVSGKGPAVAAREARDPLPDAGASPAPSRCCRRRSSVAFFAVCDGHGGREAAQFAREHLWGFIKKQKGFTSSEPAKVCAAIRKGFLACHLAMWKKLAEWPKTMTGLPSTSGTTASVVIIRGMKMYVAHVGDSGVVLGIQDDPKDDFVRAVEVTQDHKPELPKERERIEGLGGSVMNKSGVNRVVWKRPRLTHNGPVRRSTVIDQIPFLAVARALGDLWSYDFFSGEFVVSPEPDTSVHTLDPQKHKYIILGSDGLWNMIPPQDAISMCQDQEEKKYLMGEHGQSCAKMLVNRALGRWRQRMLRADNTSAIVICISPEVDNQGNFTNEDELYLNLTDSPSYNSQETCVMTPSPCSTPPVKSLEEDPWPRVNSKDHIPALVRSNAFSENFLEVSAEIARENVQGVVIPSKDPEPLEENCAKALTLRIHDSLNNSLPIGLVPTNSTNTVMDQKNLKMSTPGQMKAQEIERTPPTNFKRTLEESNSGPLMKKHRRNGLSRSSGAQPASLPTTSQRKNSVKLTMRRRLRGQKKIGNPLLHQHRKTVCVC
compound,measurement,setting,value
COc1ccc(-c2nc3ccc(C4=NNC(=O)CC4C)cc3[nH]2)cc1 (configuration not stated),Potency,[1],inactive
same,Potency,[2],inactive
same,outcome,[3],inactive
same,Potency,[4],inactive
same,Potency,[5],inactive
CCC(C)SSc1ncc[nH]1 (configuration not stated),Potency,[6],inactive
same,Potency,[4],inactive
O=C1CCCC(=O)C1C(=O)c1ccc(C(F)(F)F)cc1[N+](=O)[O-],Potency,[6],inactive
same,Potency,[4],inactive
COc1ccc(Cn2ccc3ccc(C(=O)NO)cc32)cc1,Potency,[1],inactive
same,Potency,[2],inactive
same,Potency,[4],inactive
CC(C)(C)c1nc(-c2cccc(NS(=O)(=O)c3c(F)cccc3F)c2F)c(-c2ccnc(N)n2)s1,Potency,[1],14.1 µM (active)
CN(C(Cc1ccc(OS(=O)(=O)c2cccc3cnccc23)cc1)C(=O)N1CCN(c2ccccc2)CC1)S(=O)(=O)c1cccc2cnccc12 (configuration not stated),Potency,[6],inactive
same,Potency,[4],inactive
COc1cc2ncn(-c3cc(OCc4ccccc4S(C)(=O)=O)c(C#N)s3)c2cc1OC,Potency,[6],inactive
same,Potency,[4],inactive
Cc1cnc(Nc2cccc(CN3CCOCC3)c2)nc1Nc1cccc(S(=O)(=O)NC(C)(C)C)c1,Potency,[1],inactive
same,Potency,[2],inactive
CC(C)CNc1ccnc(NCc2csc(-c3ccccc3)n2)n1,Potency,[1],inactive
same,Potency,[2],inactive
same,Potency,[4],16.5 µM (active)
COC(=O)N1CCN(Cc2cccc(NC(=O)Nc3ccc(C)nc3)c2F)CC1,Potency,[1],inactive
same,Potency,[2],inactive
same,Potency,[4],inactive
CC1CCN(c2cc(N3CCN(C)CC3)ccc2NC(=O)c2cc(C#N)c[nH]2)CC1,Potency,[1],inactive
NCc1c[nH]c(=S)n1[C@H]1CCc2c(F)cc(F)cc2C1,Potency,[6],inactive
same,Potency,[4],inactive
C[C@@H]1CCO[C@H]2Cn3cc(C(=O)NCc4ccc(F)cc4F)c(=O)c(O)c3C(=O)N12,Potency,[1],inactive
same,Potency,[2],inactive
CN1CCN2c3ncccc3Cc3ccccc3C2C1 (configuration not stated),Potency,[6],inactive
same,Potency,[4],inactive
CS(=O)(=O)c1ccc(C2=C(c3ccccc3)C(=O)OC2)cc1,Potency,[1],inactive
same,Potency,[2],inactive
same,Potency,[4],inactive
CC(C)(CO)[C@@H](O)C(=O)NCCC(=O)O,Potency,[6],inactive
same,Potency,[4],inactive
N#Cc1ccc(Oc2ccc3c(c2)COB3O)cc1,Potency,[6],inactive
same,Potency,[4],inactive
Cc1cccc(Nc2nc(N[C@@H]3CCCC[C@H]3N)ncc2C(N)=O)c1,Potency,[6],inactive
same,Potency,[4],13.1 µM (active)
CC1=C(CC(=O)O)c2cc(F)ccc2C1=Cc1ccc(S(C)=O)cc1 (configuration not stated),Potency,[6],inactive
same,Potency,[4],inactive
CNC(=O)c1ccc2c(C(=Nc3cccc(CN(C)C)c3)c3ccccc3)c(O)[nH]c2c1,Potency,[1],inactive
CC(C)C[C@@H](N)[C@H](O)C(=O)N[C@H](C(=O)N[C@H](C(=O)N[C@@H](CC(=O)O)C(=O)O)C(C)C)C(C)C,Potency,[6],inactive
same,Potency,[4],inactive
COc1ccc(-c2oc3c(CC=C(C)C)c(O)cc(O)c3c(=O)c2O)cc1,Potency,[6],inactive
same,Potency,[4],inactive
CC(NCCc1ccc(O)cc1)C(O)c1ccc(O)cc1 (configuration not stated),Potency,[6],inactive
same,Potency,[4],inactive
CC[C@H](CC#N)OC(=O)N[C@@H](C)c1cccc(NC(=O)Nc2ccc(-c3cnco3)c(OC)c2)c1,Potency,[2],inactive
CNC(=O)c1cc(Oc2ccc(NC(=O)Nc3ccc(Cl)c(C(F)(F)F)c3)c(F)c2)ccn1,Potency,[2],inactive
C=C1c2cccc(O)c2C(O)=C2C(=O)[C@@]3(O)C(O)=C(C(N)=O)C(=O)[C@@H](N(C)C)[C@@H]3[C@@H](O)[C@H]12,Potency,[7],15.6 µM (active)
CN(C)CC[C@H](CSc1ccccc1)Nc1ccc(S(=O)(=O)NC(=O)c2ccc(N3CCN(Cc4ccccc4-c4ccc(Cl)cc4)CC3)cc2)cc1[N+](=O)[O-],Potency,[8],0.708 µM (active)
OC[C@H]1O[C@@H](OCCc2ccc(O)cc2)[C@H](O)[C@@H](O)[C@H]1O,outcome,[3],inactive
same,Potency,[5],inactive
O[C@@H](COc1cccc2ncccc12)CN1CCN(C2c3ccccc3[C@@H]3[C@H](c4ccccc42)C3(F)F)CC1 (some centres not stated),Potency,[5],inactive
